{"source": "PubChem BioAssay", "data": [{"biological_target": "NADPH oxidase 5 (Homo sapiens) (UniProt Q96PH1)", "sequence (Q96PH1 whole entry, looked up)": "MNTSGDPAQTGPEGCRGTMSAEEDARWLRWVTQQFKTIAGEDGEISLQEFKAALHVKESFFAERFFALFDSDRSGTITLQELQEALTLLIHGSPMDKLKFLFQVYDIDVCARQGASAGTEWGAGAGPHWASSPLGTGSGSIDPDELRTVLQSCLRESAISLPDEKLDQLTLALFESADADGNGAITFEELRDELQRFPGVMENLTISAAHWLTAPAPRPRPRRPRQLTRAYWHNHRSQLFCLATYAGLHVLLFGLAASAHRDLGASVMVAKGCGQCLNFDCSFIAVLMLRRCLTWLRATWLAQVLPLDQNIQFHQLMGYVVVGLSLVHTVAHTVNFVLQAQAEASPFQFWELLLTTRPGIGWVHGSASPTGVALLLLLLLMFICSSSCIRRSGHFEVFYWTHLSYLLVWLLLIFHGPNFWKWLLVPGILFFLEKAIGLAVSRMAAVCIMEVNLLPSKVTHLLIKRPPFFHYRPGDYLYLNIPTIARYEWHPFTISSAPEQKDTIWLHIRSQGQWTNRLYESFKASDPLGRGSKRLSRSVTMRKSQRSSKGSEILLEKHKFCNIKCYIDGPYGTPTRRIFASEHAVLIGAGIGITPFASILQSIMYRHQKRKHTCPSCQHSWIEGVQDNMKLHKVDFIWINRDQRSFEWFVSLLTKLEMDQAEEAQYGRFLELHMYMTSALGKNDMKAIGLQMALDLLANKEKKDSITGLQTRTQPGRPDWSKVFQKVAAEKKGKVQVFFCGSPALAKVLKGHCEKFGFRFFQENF", "test": "compounds shifting NOX5 Amplex Red fluorescence – cell-based, HEK293-NOX5, NOX inhibitor project, primary screen (AID 1161)", "conditions": "HEK293-NOX5, ionomycin, 45 min, higher = more signal", "values": [{"smiles": "CSCC[C@@H]1NC(=O)CC=C[C@@H](C)COC(=O)[C@H](CCSC)NC(=O)CC=C[C@@H](C)COC1=O", "z-score": 1.5}, {"smiles": "O=C1OCC=C[C@H]2OC34C=CCN(Cc5ccccc5)C(=O)[C@H]3N(CCCCCO)C(=O)[C@@H]4[C@@H]12", "note": "(some centres not stated)", "z-score": 1.51}, {"smiles": "Cc1ccc(S[C@]2(C(=O)NCCN3CCOCC3)CC(=O)N(C3Cc4ccccc4C3)[C@@H]2c2ccc(CO)cc2I)cc1", "z-score": 1.33}, {"smiles": "COC(=O)C[C@H]1O[C@]2(C(=O)N(C)c3ccccc32)[C@@H](C)[C@@H]1[Si](C)(C)c1ccc(OC)cc1", "z-score": -0.451}, {"smiles": "CC/C=C/C(=O)N(C[C@@H]1CCCO1)[C@@H]1CC(C(=O)NCCO)=C[C@H](Oc2c(I)cc(CO)cc2OC)[C@H]1O", "z-score": 1.2}, {"smiles": "C=C[C@H](OC)[C@@H](OC(=O)Nc1ccc(SC)cc1)c1ccc(OC)c(O)c1", "z-score": -0.943}, {"smiles": "CN1C2C=C(c3ccc(CO)cc3)C(C3C(=O)N(C(N)=O)C(=O)C32)C1c1cccs1", "note": "(configuration not stated)", "z-score": -0.0981}, {"smiles": "C=CCN(C(=O)C1N(c2ccc(CCO)cc2)C(=O)C2C(C(=O)O)C3C=CC21O3)C(C)(C)C", "note": "(configuration not stated)", "z-score": 0.845}, {"smiles": "C=CCC1=C[C@H]2[C@H]([C@@H]3C=C[C@]2(CC=C)C(=O)[C@]32CO2)[C@@]2(CO2)C1=O", "z-score": -0.972}, {"smiles": "Cc1ccc(S[C@]2(C(=O)O)CC(=O)N(Cc3ccccc3)[C@@H]2c2ccc(CO)cc2)cc1", "z-score": 1.6}, {"smiles": "CCCNC(=O)[C@@H]1c2ccccc2C(=O)N(Cc2cc(F)cc(C(F)(F)F)c2)[C@H]1c1ccc(CO)cc1", "z-score": 0.676}, {"smiles": "O=C1c2ccccc2[C@](Cc2ccccc2I)(C(=O)O)[C@H](c2ccc(CO)cc2)N1C1CCCCC1", "z-score": -0.473}, {"smiles": "[N-]=[N+]=NCc1ccccc1C[C@]1(C(N)=O)N=C(c2ccc(OCCCO)cc2)O[C@H]1c1ccccc1CN=[N+]=[N-]", "z-score": -0.692}, {"smiles": "CO[C@H]1COC(=O)[C@H](C)NC(=O)CC=C[C@@H](C)[C@H](NS(=O)(=O)c2ccc(C)cc2)COC(=O)[C@@H](OCc2ccccc2)C=C[C@@H]1C", "z-score": 0.2}, {"smiles": "COC(=O)c1c(CC[C@@H](CO)NC(=O)N[C@H](Cn2cc(-c3cncn3C)nn2)C(C)C)oc(C(C)=O)c1C(=O)OC", "z-score": -0.295}, {"smiles": "C=C(COC)/C(=C/C[C@@H](OC(C)=O)c1cccc(OCCO)c1)c1cc(C(=O)OC)ccc1OC", "z-score": -1.1}, {"smiles": "CC(C)[Si]1(C(C)C)O[C@@H](c2ccccc2)c2cc(C3CC3)nc(-c3ccc(Oc4ccccc4)cc3)c21", "z-score": 0.456}]}]}
